Experimental data: PubChem BioAssay (NCI)
Where “and” joins values, the source holds several entries; their conditions need not be identical. Identical values can stand only once. This is part of a sample that, as a whole, favours compounds with a hit. Of some 83,000 tested, about 20% had one in any assay.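 A percent growth of 40 corresponds to 60% growth inhibition; 0 means no net growth; -100 means all cells died. Active threshold: below 10.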 Values without a mark were called inactive. Calls of active or inactive are those of the source.

What follows are compounds tested on MDA-MB-468 breast (assay: NCI-60 one-dose screen, 48 h (100 = growth as untreated, 0 = no growth, -100 = all killed)). Settings: 10 µM unless noted.

| Compound | growth |
| --- | --- |
| Clc1cc(Cl)cc(N2N=C(c3cccc(Nc4ccncc4)c3)CC2c2ccc3c(c2)OCO3)c1 (stereo not given) | 24.8% |
| CC(N)C(=O)NNc1n[nH]c(=S)n1N (stereo not given) | 82% |
| O=C(/C=C/c1ccccc1)n1c(-c2ccccc2)nc2ccccc21 | 98.2% |
| O=C1C=CC(Nc2ccccc2[N+](=O)[O-])C1Nc1ccccc1[N+](=O)[O-] (stereo not given) | -97.4% (active) |
| COc1cc(C2CC(c3cccc(Nc4ccnc5cc(Cl)ccc45)c3)=NN2c2ccc(Cl)cc2)cc(OC)c1OC (stereo not given) | 74.4% |
| CC(C)(O)c1cn(CCCCN2C(=O)C(=O)c3ccccc32)nn1 | 95% |
| c1ccc(-c2n(Cc3ccc4ccccc4n3)c3ccccc3[n+]2Cc2ccc3ccccc3n2)cc1 | -34.3% (active) |
| C/C=C/CC(C)C(O)[C@H](NC(=O)[C@@H]1CCCN1C(=O)[C@](C)(CC)NC(=O)CCCCCCCCC)C(=O)N[C@@](C)(CC)C(=O)N[C@@H](CCC(N)=O)C(=O)N[C@H](CCC(N)=O)C(=O)NC(C)(C)C(=O)NC(C)(C)C(=O)N[C@@H](CCC(N)=O)C(=O)N[C@H](CC(C)C)C(=O)N[C@H](CO)CC(C)C (stereo not given in full) | -10.2% (active) and -64% (active) |
| CCN(CC)c1ccc(/C=N/NC(=O)c2ccc(S(N)(=O)=O)cc2)cc1 | 1.85% (active) |
| CC[n+]1c(/C=C/c2ccc(N3CCCC3)cc2)cccc1/C=C/c1ccc(N2CCCC2)cc1 | -85.8% (active) |
| COc1ccc2nc3ccccc3c(NCc3ccccc3)c2c1 | -9.89% (active) |
| C#CCOc1ccc2ncnc(Nc3cccc(NC(=O)CCl)c3)c2c1 | 68.5% |
| Nc1c2c(nc3ccc(Br)cc13)CC(c1ccccc1)CC2=O (stereo not given) | -4.68% (active) |
| CCCCCCCCCC[N+](C)(C)N | 55.1% |
| CN(C)c1ccc2nc3ccc(=[N+](C)C)c([N+](=O)[O-])c-3sc2c1 | 0.864% (active) |
| CN(C)CCCN(Cc1ccccc1O)C(=S)Nc1ccc(Cl)cc1 | 89.6% |
| COc1cc2c(cc1-c1c(C)noc1C)ncc1nc(C3CCOCC3)n(C3CCC(OC(F)F)CC3)c12 (stereo not given) | 40.9% |
| COc1ccc(C/C(C)=C(\c2ccc(Cl)cc2)c2ccc(OCCN3CCCCC3)cc2)cc1 | 98.2% |
| Cc1nc2ccccc2c(/C=C/c2ccc(Cl)cc2)c1C(=O)/C=C/c1ccc(C(F)(F)F)cc1 | -65.8% (active) |
| Fc1c[c-]c(-c2ccccn2)c(F)c1.[CH3-].[Pt+2].c1ccc(P(C[PH+](c2ccccc2)c2ccccc2)c2ccccc2)cc1 | -38.3% (active) |

| Compound | growth |
| --- | --- |
| O=S(=O)(NCCNc1nccc(-c2c(-c3cccc(F)c3)nc3sccn23)n1)c1ccccc1 | 43.6% |
| COc1cc(/C=C/C(=O)c2ccc(F)cc2)ccc1Oc1nc(NCCO)nc(N2CCOCC2)n1 | 77.2% |
| COc1cc2nc(Cl)nc(NCCO)c2cc1OC | 99.2% |
| CC(=O)NC(CCc1ccc(Cl)c(Cl)c1)c1cccc(O)c(=O)c1 (stereo not given) | -31.6% (active) |
| N#Cc1cccc(-c2c(-c3ccc4ccccc4c3)oc3ccccc3c2=O)c1 | 3.16% (active) |
| Cc1ccc(-c2cc(-c3ccc(Cl)cc3)nc(NC(=O)c3cccnc3)n2)cc1 | 106% |
| CC(C)(C)c1cc(NC(=O)Nc2ccc(-c3cn4c5c(sc4n3)CCc3cn(CCCN4CCCCC4)cc3-5)cc2)no1 | -76% (active) |
| c1ccc(CP(Cc2ccccc2)c2ccccc2)cc1 | 98.6% |
| CCCCNC(=O)Oc1ccc(/C(=C(\C)c2ccc(Cl)cc2)c2ccc(OCCN3CCCCC3)cc2)cc1 | 62.9% |
| O=C1c2cccc3cccc(c23)C(=O)N1N1C(=O)c2cccc3c(NC4CCCCC4)ccc(c23)C1=O | 100% |
| O=C(OCc1ncc(-c2ccc(C(F)(F)F)cc2)c(NC2CCCCCC2)n1)c1c(F)c(F)c(F)c(F)c1F | 16.9% |
| COc1ccc(-c2nc3sccn3c2/C=C/C(=O)c2c[nH]c3ccccc23)cc1 | 62.6% |
| COc1cc2nc(-c3ccc(C(F)(F)F)cc3)cc(OCCCN3CCOCC3)c2cc1OC | 49.4% |
| COc1cc2c(=O)n(CCN(C)C)c3c4cc5c(cc4ccc3c2cc1OC)OCO5 | -66.8% (active) |
| O=[N+]([O-])c1cccc(/C=N/NC(=S)NC23CC4CC(CC(C4)C2)C3)c1 | 82.1% |
| N#CSCC1CC(O)(c2ccccc2)C(c2ccccc2)C(c2ccc(Cl)cc2)O1 (stereo not given) | -58.9% (active) |
| O=S(=O)(Nc1ncccn1)c1ccc(NC2Nc3nc4ccccc4nc3S2)cc1 (stereo not given) | 95.5% |
| COC(=O)[C@]12CC[C@@H](C)[C@H](C)[C@@H]1C1=CC[C@@H]3[C@@]4(C)C[C@@H](OC(C)=O)[C@H](OC(C)=O)[C@@](C)(COC(C)=O)[C@@H]4[C@H](O)C[C@@]3(C)[C@]1(C)CC2 | -6.62% (active) |
| C=C1C(=O)O[C@H]2[C@H]1CC/C(COC(=O)CSCC(=O)OC/C1=C/CC[C@@]3(C)O[C@H]3[C@H]3OC(=O)C(=C)[C@@H]3CC1)=C\CC[C@@]1(C)O[C@@H]21 | -1.97% (active) |
| Cc1cc2c(cc1C)[n+](Cc1ccc3ccccc3n1)cn2Cc1ccc2ccccc2n1 | -35.5% (active) |
